PubChem BioAssay (EPA / NIEHS)
Results filed as inconclusive are left out. Activity calls are given as the source filed them. The calls were made as follows, unless noted: active = hit-call score of the fitted dose curve at least 0.9, where 1 is the maximum; inactive = score below 0.9.

Key:
[1] = ATG_NFI_CIS: Attagene CIS-FACTORIAL HepG2 Assay for human Nuclear Factor I (NFI) (AID 2282989); conditions: HepG2 cis-regulatory reporter, NFI response element transcription; actives raise or lower the signal
Procedure, shortened: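 Read-out: reporter mRNA via RT-PCR plus capillary electrophoresis with fluorescence detection. Transiently transfected HepG2 (endogenous TF activity on cis promoters), 24 h compound exposure; gain or loss of signal fitted against DMSO.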

[2] = molecular target: Myc proto-oncogene protein (Homo sapiens) (UniProt P01106); test: ATG_Myc_CIS: Attagene CIS-FACTORIAL HepG2 Assay for human Myelocytomatosis (Myc) Proto-Oncogene Transcription Factor (AID 2282990); conditions: HepG2, Attagene cis-reporter transcription factor activity; actives raise or lower the signal
Sequence of Myc proto-oncogene protein (Homo sapiens) (P01106 whole entry, looked up): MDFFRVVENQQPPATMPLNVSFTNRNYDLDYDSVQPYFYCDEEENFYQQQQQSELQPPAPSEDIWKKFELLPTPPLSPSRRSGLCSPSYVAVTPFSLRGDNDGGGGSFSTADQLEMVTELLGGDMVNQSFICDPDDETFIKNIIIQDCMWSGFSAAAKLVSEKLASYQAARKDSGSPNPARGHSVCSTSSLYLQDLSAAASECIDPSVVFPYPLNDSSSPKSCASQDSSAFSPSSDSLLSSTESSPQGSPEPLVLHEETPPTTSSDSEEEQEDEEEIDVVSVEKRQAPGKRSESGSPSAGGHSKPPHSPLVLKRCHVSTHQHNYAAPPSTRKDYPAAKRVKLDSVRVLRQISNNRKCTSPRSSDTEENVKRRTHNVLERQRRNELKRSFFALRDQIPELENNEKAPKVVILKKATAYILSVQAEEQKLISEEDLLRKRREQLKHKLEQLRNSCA
Procedure, shortened: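 DMSO-normalised, bidirectionally fitted reporter mRNA signal. HepG2 cells transfected with cis reporter constructs, treated 24 h; transcripts detected by RT-PCR, 6-FAM primer extension and CE.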

[3] = ATG_NRF2_ARE_CIS: Attagene CIS-FACTORIAL HepG2 Assay for human Nuclear Factor Erythroid 2 Related Factor 2 (NFR2) response to Antioxidant Response Elements (ARE) (AID 2282992); conditions: HepG2 Attagene ARE/NRF2 reporter, transcription factor activity; actives raise or lower the signal;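 as to AC50: reporter mRNA level measured by RT-PCR and capillary electrophoresis fluorescence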
Procedure, shortened: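 Endogenous transcription factor activity in human liver HepG2 cells is tracked via a cis-element-driven reporter within a multiplexed set. mRNA induction is read by RT-PCR and capillary electrophoresis after 24 h, with DMSO as baseline.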

[4] = ATG_Oct_MLP_CIS: Attagene CIS-FACTORIAL HepG2 Assay for human Octamer-Binding Transcription Factor (Oct) (AID 2282993); conditions: HepG2 Attagene cis-factorial Oct reporter, mRNA; actives raise or lower the signal
Procedure, shortened: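 Read-out: reporter mRNA via RT-PCR plus capillary electrophoresis of 6-FAM-labelled fragments. Transiently transfected HepG2, 24 h exposure, endogenous TF activity on cis elements. Gain or loss of signal fitted relative to DMSO.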

[5] = molecular target: Cellular tumor antigen p53 (Homo sapiens) (UniProt P04637); test: ATG_p53_CIS: Attagene CIS-FACTORIAL HepG2 Assay for human p53 Transcription Factor (AID 2282994); conditions: HepG2 p53 cis-element reporter, Attagene mRNA; actives raise or lower the signal
Sequence of Cellular tumor antigen p53 (Homo sapiens) (P04637 whole entry, looked up, the tested form may be a part): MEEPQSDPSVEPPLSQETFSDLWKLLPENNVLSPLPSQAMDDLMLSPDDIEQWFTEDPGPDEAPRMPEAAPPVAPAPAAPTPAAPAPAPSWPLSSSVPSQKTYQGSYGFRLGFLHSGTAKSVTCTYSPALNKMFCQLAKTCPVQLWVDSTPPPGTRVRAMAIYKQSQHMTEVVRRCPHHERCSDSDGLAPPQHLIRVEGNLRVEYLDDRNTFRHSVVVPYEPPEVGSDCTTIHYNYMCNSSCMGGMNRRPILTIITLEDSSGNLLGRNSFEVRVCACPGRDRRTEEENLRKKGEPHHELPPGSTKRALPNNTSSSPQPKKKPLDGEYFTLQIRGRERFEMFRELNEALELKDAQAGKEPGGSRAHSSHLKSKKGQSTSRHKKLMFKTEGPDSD
Procedure, shortened: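 Steps: transfect HepG2 with multiplexed cis reporter constructs; dose chemicals 24 h; extract RNA, reverse-transcribe, PCR-amplify reporter sequences; FAM-label, HpaI-digest, resolve fragments by CE. Activity fitted both directions relative to DMSO.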

[6] = molecular target: human Peroxisome Proliferator-activated Receptor alpha (PPARa), PPARA (gene 5465) (UniProt Q07869); test: ATG_PPARa_TRANS: Attagene TRANS-FACTORIAL HepG2 Assay for human Peroxisome Proliferator-activated Receptor alpha (PPARa) (AID 2283001; active = hit-call score of the fitted dose curve at least 0.9, where 1 is the maximum)
Sequence of human Peroxisome Proliferator-activated Receptor alpha (PPARa), PPARA (gene 5465) (Q07869 whole entry, looked up, the tested form may be a part): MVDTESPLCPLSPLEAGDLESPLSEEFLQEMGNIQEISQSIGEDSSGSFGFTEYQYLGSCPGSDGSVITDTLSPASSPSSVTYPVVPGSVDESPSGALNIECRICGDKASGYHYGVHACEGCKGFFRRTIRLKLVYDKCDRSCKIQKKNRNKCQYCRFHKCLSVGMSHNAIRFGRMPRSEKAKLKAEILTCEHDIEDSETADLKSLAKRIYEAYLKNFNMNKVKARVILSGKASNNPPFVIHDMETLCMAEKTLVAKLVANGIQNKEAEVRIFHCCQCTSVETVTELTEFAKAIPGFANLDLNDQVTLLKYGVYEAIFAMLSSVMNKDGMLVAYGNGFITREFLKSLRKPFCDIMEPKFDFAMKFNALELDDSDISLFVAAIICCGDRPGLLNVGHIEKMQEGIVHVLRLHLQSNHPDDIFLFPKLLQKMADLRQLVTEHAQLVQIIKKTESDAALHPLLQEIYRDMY
Procedure, shortened: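 Exposure: 24 h, transiently transfected HepG2 cells. Endpoint: GAL4-UAS reporter mRNA, RT-PCR with capillary electrophoresis fluorescence. Baseline: DMSO; increases fitted.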

[7] = molecular target: human Peroxisome Proliferator-activated Receptor delta (PPARd), PPARD (gene 5467) (UniProt Q03181); test: ATG_PPARd_TRANS: Attagene TRANS-FACTORIAL HepG2 Assay for human Peroxisome Proliferator-activated Receptor delta (PPARd) (AID 2283002; active = hit-call score of the fitted dose curve at least 0.9, where 1 is the maximum)
Sequence of human Peroxisome Proliferator-activated Receptor delta (PPARd), PPARD (gene 5467) (Q03181 whole entry, looked up, the tested form may be a part): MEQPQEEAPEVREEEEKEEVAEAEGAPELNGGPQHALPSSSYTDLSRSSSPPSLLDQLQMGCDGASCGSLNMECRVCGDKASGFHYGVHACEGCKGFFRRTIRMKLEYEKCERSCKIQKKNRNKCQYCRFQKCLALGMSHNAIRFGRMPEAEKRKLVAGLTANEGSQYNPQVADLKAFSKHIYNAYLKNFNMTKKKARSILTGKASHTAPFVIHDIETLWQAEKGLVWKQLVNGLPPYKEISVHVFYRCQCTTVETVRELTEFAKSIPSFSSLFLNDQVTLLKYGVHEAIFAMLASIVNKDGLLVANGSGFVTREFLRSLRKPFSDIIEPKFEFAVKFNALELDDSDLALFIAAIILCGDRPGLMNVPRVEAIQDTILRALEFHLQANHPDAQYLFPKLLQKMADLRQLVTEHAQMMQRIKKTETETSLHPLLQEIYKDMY
Procedure, shortened: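 Measured quantity: GAL4-UAS reporter transcript induction in HepG2 after 24 h chemical dosing, with NR-Gal4 chimeras supplied by transient transfection. Detection by RT-PCR and capillary electrophoresis; upward fit against DMSO.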

[8] = molecular target: Peroxisome proliferator-activated receptor gamma (Homo sapiens) (UniProt P37231); test: ATG_PPARg_TRANS: Attagene TRANS-FACTORIAL HepG2 Assay for human Peroxisome Proliferator-activated Receptor-gamma (PPARg) (AID 2283007; active = hit-call score of the fitted dose curve at least 0.9, where 1 is the maximum)
Sequence of Peroxisome proliferator-activated receptor gamma (Homo sapiens) (P37231 whole entry, looked up): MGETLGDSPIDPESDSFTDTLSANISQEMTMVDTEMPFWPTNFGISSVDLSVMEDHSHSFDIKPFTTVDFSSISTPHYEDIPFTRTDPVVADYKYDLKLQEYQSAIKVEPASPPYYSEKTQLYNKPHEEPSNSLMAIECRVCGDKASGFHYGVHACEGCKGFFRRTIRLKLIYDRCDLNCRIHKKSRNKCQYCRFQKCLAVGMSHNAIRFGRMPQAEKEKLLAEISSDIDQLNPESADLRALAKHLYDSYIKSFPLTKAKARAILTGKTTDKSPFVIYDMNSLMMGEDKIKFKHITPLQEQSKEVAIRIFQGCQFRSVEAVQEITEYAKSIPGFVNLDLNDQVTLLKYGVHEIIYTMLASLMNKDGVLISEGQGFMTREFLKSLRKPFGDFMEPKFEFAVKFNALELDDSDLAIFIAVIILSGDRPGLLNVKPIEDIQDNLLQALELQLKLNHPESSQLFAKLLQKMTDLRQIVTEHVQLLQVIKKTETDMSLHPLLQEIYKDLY
Procedure, shortened: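 Multiplexed reporter transcription units in HepG2, 24 h dosing, reporter transcripts quantified by fluorescent RT-PCR and capillary electrophoresis. Increase over DMSO scored.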

[9] = molecular target: Nuclear receptor subfamily 1 group I member 2 (Homo sapiens) (UniProt O75469); test: ATG_PXR_TRANS: Attagene TRANS-FACTORIAL HepG2 Assay for human Pregnane X Receptor (PXR) (AID 2283008; active = hit-call score of the fitted dose curve at least 0.9, where 1 is the maximum)
Sequence of Nuclear receptor subfamily 1 group I member 2 (Homo sapiens) (O75469 whole entry, looked up, the tested form may be a part): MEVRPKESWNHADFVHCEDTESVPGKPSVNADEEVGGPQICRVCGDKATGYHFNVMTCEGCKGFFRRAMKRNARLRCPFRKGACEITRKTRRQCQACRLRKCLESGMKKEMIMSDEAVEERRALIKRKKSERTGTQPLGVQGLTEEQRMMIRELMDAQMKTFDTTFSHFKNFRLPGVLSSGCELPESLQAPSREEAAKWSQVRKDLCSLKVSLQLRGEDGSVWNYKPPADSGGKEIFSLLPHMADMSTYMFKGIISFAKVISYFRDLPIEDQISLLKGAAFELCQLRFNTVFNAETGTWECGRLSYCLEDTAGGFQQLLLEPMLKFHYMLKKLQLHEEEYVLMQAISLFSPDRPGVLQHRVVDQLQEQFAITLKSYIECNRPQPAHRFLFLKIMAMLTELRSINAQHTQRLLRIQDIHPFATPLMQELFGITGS
Procedure, shortened: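 HepG2 transfected (FuGene 6) with GAL4-UAS reporter units + PXR-Gal4 chimera; dosed 24 h. Total RNA → oligo(dT) RT → PCR → 6-FAM primer extension → HpaI cut → CE. Gain-of-signal vs DMSO.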

[10] = molecular target: human RAR-related Orphan Receptor beta (RORb), RORB (gene 6096) (UniProt Q92753); test: ATG_RORb_TRANS: Attagene TRANS-FACTORIAL HepG2 Assay for human RAR-related Orphan Receptor beta (RORb) (AID 2283010; active = hit-call score of the fitted dose curve at least 0.9, where 1 is the maximum)
Sequence of human RAR-related Orphan Receptor beta (RORb), RORB (gene 6096) (Q92753 whole entry, looked up, the tested form may be a part): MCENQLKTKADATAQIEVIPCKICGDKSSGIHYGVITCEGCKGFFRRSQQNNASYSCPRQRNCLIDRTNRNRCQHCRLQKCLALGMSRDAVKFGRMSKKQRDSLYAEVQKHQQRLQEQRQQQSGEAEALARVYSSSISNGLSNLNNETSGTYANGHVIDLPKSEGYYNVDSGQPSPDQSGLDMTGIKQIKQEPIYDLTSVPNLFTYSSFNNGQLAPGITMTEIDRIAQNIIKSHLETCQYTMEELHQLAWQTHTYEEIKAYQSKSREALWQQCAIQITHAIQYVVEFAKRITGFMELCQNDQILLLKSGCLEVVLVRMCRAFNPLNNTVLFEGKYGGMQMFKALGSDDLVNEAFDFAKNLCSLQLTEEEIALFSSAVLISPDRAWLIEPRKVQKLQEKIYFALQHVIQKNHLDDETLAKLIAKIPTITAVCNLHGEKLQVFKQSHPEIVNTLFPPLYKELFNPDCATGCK
Procedure, shortened: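 HepG2, transient MRTU transfection (GAL4-UAS reporters, exogenous NR-Gal4 chimeras); 24 h compound exposure; total RNA → RT-PCR → 6-FAM primer extension → HpaI digest → CE fluorescence. Positive direction vs DMSO baseline.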

[11] = molecular target: Retinoic acid receptor alpha (Homo sapiens) (UniProt P10276); test: ATG_RARa_TRANS: Attagene TRANS-FACTORIAL HepG2 Assay for human Retinoic Acid Receptor alpha (RARa) (AID 2283005; active = hit-call score of the fitted dose curve at least 0.9, where 1 is the maximum)
Sequence of Retinoic acid receptor alpha (Homo sapiens) (P10276 whole entry, looked up, the tested form may be a part): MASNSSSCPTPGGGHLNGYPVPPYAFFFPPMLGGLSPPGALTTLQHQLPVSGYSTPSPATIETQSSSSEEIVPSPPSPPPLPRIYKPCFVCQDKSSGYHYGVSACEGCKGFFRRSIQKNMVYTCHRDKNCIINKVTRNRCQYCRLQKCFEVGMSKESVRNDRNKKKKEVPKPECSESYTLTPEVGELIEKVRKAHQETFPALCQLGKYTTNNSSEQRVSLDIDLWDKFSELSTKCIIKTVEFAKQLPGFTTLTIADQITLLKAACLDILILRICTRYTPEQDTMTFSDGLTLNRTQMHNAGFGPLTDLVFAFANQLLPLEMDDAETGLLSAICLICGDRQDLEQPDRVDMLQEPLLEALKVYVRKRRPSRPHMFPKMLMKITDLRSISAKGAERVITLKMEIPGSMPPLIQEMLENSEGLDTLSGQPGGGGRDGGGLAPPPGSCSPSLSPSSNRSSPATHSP
Procedure, shortened: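 HepG2 cells transiently transfected with multiple reporter units expressing chimeric RARα-GAL4 fusion, with GAL4-UAS-driven reporters. After 24 h compound exposure, reporter mRNA induction quantified by RT-PCR and capillary electrophoresis with fluorescent labeling; gain-of-signal fitted relative to DMSO control.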

[12] = molecular target: human Retinoic Acid Receptor gamma (RARg), RARG (gene 5916) (UniProt P13631); test: ATG_RARg_TRANS: Attagene TRANS-FACTORIAL HepG2 Assay for human Retinoic Acid Receptor gamma (RARg) (AID 2283009; active = hit-call score of the fitted dose curve at least 0.9, where 1 is the maximum)
Sequence of human Retinoic Acid Receptor gamma (RARg), RARG (gene 5916) (P13631 whole entry, looked up, the tested form may be a part): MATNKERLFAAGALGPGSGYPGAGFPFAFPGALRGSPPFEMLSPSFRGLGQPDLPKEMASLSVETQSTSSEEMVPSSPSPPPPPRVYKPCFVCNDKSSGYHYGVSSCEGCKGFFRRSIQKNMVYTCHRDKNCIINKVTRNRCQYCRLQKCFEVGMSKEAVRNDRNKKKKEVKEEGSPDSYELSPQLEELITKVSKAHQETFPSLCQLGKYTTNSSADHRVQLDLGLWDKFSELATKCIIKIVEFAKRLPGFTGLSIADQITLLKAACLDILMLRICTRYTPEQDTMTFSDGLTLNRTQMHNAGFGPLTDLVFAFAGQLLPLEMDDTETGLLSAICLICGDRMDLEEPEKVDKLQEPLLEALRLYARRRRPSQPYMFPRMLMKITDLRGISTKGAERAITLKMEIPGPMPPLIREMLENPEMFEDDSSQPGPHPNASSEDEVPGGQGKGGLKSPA
Procedure, shortened: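 Readout: reporter transcript levels via RT-PCR, 6-FAM primer-extension labelling, HpaI digestion and capillary electrophoresis. Cells: HepG2 carrying transfected RARg-GAL4 chimera plus UAS reporter set. Dosing 24 h; DMSO negative control.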

For `O=C(Cl)c1cccc(C(=O)Cl)c1`, the outcome [1] was “inactive”, the outcome [2] was “inactive” and the outcome [3] was “inactive”. For the same compound, the outcome [4] was “inactive”, the outcome [5] was “inactive” and the outcome [6] was “inactive”.

For `Nc1cccc(S(=O)(=O)c2cccc(N)c2)c1`, the outcome [1] was “inactive”, the outcome [2] was “inactive” and the outcome [3] was “inactive”. The outcome [4] was “inactive”, the outcome [5] was “inactive” and the outcome [7] was “inactive”. The outcome [8] was “inactive”, the outcome [9] was “inactive” and the outcome [10] was “inactive”.

In the case of `COc1ccnc(CS(=O)c2nc3cc(OC(F)F)ccc3[nH]2)c1OC` (centres undefined), the outcome [1] is reported as “inactive”, the outcome [2] is reported as “inactive” and the AC50 [3] is reported as 59.4 µM (active). For the same compound, the outcome [4] was “inactive”, the outcome [7] was “inactive” and the outcome [9] was “inactive”. For the same compound, the outcome [10] was “inactive”.

In the case of `CN1Cc2c(N)cccc2C(c2ccccc2)C1` (centres undefined), the outcome [1] is reported as “inactive”, the outcome [2] is reported as “inactive” and the outcome [3] is reported as “inactive”. For the same compound, the outcome [4] was “inactive”, the outcome [11] was “inactive” and the outcome [8] was “inactive”. For the same compound, the outcome [9] was “inactive” and the outcome [12] was “inactive”.

In the case of `CNCCO`, the outcome [1] is reported as “inactive”, the outcome [2] is reported as “inactive” and the outcome [3] is reported as “inactive”. For the same compound, the outcome [4] was “inactive”, the outcome [5] was “inactive” and the outcome [8] was “inactive”. For the same compound, the outcome [9] was “inactive”.

With `Clc1sc(Cl)c(Cl)c1Cl` the outcome [1] was “inactive”, the outcome [2] was “inactive” and the outcome [3] was “inactive”. The outcome [4] was “inactive”, the outcome [6] was “inactive” and the outcome [7] was “inactive”. The outcome [9] was “inactive”.

For `COc1ccc(OC)c(OC)c1`, the outcome [1] was “inactive”, the outcome [2] was “inactive” and the outcome [4] was “inactive”. For the same compound, the outcome [5] was “inactive”, the outcome [6] was “inactive” and the outcome [8] was “inactive”. The outcome [9] was “inactive”.

For `CC(=O)OCC=Cc1ccccc1`, the outcome [1] was “inactive”, the outcome [2] was “inactive” and the AC50 [3] was 34.9 µM (active). The outcome [4] was “inactive”, the outcome [5] was “inactive” and the AC50 [8] was 9.38 µM (active). The outcome [9] was “inactive”.

With `NCCOCCO` the outcome [1] was “inactive”, the outcome [2] was “inactive” and the outcome [3] was “inactive”. For the same compound, the outcome [4] was “inactive”, the outcome [5] was “inactive” and the outcome [9] was “inactive”. The outcome [10] was “inactive”.

In the case of `NCCCN1CCOCC1`, the outcome [1] is reported as “inactive”, the outcome [2] is reported as “inactive” and the outcome [3] is reported as “inactive”. For the same compound, the outcome [4] was “inactive”, the outcome [6] was “inactive” and the outcome [7] was “inactive”.
